Source: PubChem (The Scripps Research Institute Molecular Screening Center)
In the library only some 2.3% were active in any assay of this set; here they are far more common.
PP5 primary = PP5 (human) phosphatase inhibition; purified PP5c, OMFP substrate fluorescence; P53041; 320,000 compounds, 0.18% hits; inhibition, % at 6.7 µM; AID 1987;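 active = inhibition above the campaign's mean inhibition across all tested compounds plus 3 SD, cut at about 9.5% in these data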;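 note: 0% = DMSO only and 100% = 100 µM cantharidin control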
ZTA counter = blocks Epstein-Barr virus ZTA, an EBNA-1 counter-screen; 320,000 compounds, 0.15% hits; ZTA-DNA binding, fluorescence polarization; inhibition, % at 11 µM; in the data active = inhibition above about 33%
Target sequence (P03206 whole entry, looked up): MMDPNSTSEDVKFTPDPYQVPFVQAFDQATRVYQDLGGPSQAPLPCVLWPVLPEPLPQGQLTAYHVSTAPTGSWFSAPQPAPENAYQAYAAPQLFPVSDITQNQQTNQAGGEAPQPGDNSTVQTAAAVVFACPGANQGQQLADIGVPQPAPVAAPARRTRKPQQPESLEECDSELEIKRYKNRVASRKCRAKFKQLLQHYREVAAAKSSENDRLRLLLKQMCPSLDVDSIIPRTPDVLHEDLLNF
PP1 counter = blocks human PP1-alpha phosphatase, a PP5 counter-screen; inhibition, % at 6.7 µM; AID 2235; P62136; 320,000 compounds, 0.9% hits; purified PP1alpha, OMFP fluorescence;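 active = inhibition above the mean inhibition of all tested compounds plus 3 SD, computed separately for each screening campaign, cut at about 15% in these data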
Target sequence (P62136 whole entry, looked up): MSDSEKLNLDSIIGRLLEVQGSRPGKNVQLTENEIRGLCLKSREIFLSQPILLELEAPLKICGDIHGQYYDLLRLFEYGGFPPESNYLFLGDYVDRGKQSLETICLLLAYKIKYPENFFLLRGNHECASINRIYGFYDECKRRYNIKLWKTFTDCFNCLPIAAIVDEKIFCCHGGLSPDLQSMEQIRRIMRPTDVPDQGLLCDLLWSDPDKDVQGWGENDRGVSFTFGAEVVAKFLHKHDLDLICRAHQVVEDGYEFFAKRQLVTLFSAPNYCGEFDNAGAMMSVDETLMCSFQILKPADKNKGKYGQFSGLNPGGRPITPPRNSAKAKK
EBNA-1 inhibitor = blocks EBNA-1 binding to DNA. EBNA-1 DNA binding, fluorescence polarization. 300,000 compounds, 0.34% hits. inhibition, % at 14.8 µM. AID 1950; in the data active = inhibition above about 28%
bovine MsrA act = bovine methionine sulfoxide reductase A activation. activation, % at 10.6 µM. purified bovine MsrA, absorbance read-out. 360,000 compounds, 0.3% hits. AID 602163; in the data active = activation above about 7.5%;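 note: 0% = vehicle and 100% = reference activator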
MsrA inh = inhibits bovine methionine sulfoxide reductase A; purified bovine MsrA, absorbance read-out; inhibition, % at 15.5 µM; 360,000 compounds, 0.75% hits; AID 651718; in the data active = inhibition above about 4.5%;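 note: 0% = vehicle wells with enzyme and 100% = reference inhibitor wells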
PP1 inh confirm = human PP1 phosphatase inhibition, confirmation; purified PP1alpha, OMFP substrate fluorescence; shares compounds with PP1 counter; 1,900 compounds, 52% hits; inhibition, % at 6.7 µM;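 active = mean PP1 inhibition above a set limit taken from the earlier primary screen, cut at about 15% in these data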
PP5 inh counter = PP5 phosphatase inhibition, counter-screen for PP1 inhibitors; shares compounds with PP1 counter; purified PP5c, OMFP fluorescence; inhibition, % at 6.7 µM; 1,900 compounds, 4% hits; AID 2360;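 active = mean PP5 inhibition over triplicate wells above about 9.5% taken from the earlier PP1 screen, limit read from the data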
Active calls of the source: *; nt = no result shown.

SMILES | PP5 primary | ZTA counter | PP1 counter | EBNA-1 inhibitor | bovine MsrA act | MsrA inh | PP1 inh confirm | PP5 inh counter
CN(CCOc1ccccc1)CC(O)COCc1ccccc1F (stereo unspecified) | 0 | 7 | 1 | 14 | -4 | 1 | nt | nt
COC(=O)C[C@H]1CC[C@@H](NS(=O)(=O)c2ccc(C)cc2)[C@@H](CO)O1 | nt | nt | nt | nt | nt | -1 | nt | nt
CCc1nnc(NC(=O)CSc2sc3c(O)cc(=O)[nH]c3c2C#N)s1 | 0 | -9 | 18* | -8 | -2 | 4 | 3 | -3
O=C1c2cccc3cccc(c23)C(=O)N1CC1CCN(CC(O)COc2ccc3ccccc3c2)CC1 (stereo unspecified) | 0 | -1 | 34* | 10 | -1 | 1 | 0 | 1
O=C1COc2ccccc2N1Cc1ccc(Cl)cc1 | 1 | 0 | 0 | 14 | -3 | 0 | nt | nt
COc1ccc(C(=O)Nc2ccc(-c3nnn(CC(=O)NCc4ccco4)n3)cc2)cc1 | -3 | 4 | 20* | 27 | -3 | 0 | 24* | -2
CCCCc1cc(=O)oc2cc(OC(C)C(=O)NCC3CCC(C(=O)O)CC3)c(Cl)cc12 (stereo unspecified) | 2 | 0 | 54* | -4 | -2 | 1 | -3 | -4
Cc1nnsc1Sc1ccccn1 | 2 | -3 | 1 | 5 | -4 | -2 | nt | nt
Cc1cc2ccccn2c1C(=O)c1ccc([N+](=O)[O-])o1 | 3 | 3 | -2 | 5 | 3 | 2 | nt | nt
Cc1ccc(S(=O)(=O)NCC2CCN(C(=O)C(=O)c3cccs3)CC2)cc1 | nt | nt | nt | nt | nt | 1 | nt | nt
CCOC(=O)c1sc(N2C(=O)C(O)=C(C(=O)c3ccco3)C2c2ccc([N+](=O)[O-])cc2)nc1C (stereo unspecified) | 5 | -17 | 41* | 1 | -4 | 2 | 36* | 2
Cc1ccc(NC(=O)C2C3CCC(O3)C2C(=O)O)cc1Cl (stereo unspecified) | 75* | 14 | 75* | 7 | -2 | 1 | 12 | 25*
Cc1ccc2[nH]c3c(=O)n(Cc4ccncc4)cnc3c2c1 | 3 | -8 | 1 | -5 | 3 | 0 | nt | nt
COc1ccc2c(Cl)c(C(=O)N/N=C/c3ccncc3)sc2c1 | 0 | 0 | 40* | -10 | -3 | 3 | 48* | -5
O=C(O)C1C2CCC(O2)C1C(=O)NCc1ccccc1Br (stereo unspecified) | 34* | 8 | 17* | 0 | -4 | 0 | 10 | 17*
O=C(CN1C(=O)C2CC=CCC2C1=O)Nc1ccc(F)cc1F (stereo unspecified) | 0 | 8 | -4 | nt | -8 | 0 | nt | nt
NC(=O)CC(NC(=O)Cc1ccc(Br)cc1)c1ccc(NCCc2ccc(Cl)cc2)c([N+](=O)[O-])c1 (stereo unspecified) | nt | nt | nt | nt | -5 | -1 | nt | nt
COCCN(CCOC)Cc1cc(=O)oc2cc3c(cc12)CCC3 | 2 | 2 | 0 | -10 | 1 | 1 | nt | nt
COC(=O)[C@]12C[C@H](CC(=O)NCCCCc3ccccc3)C(=O)N(Cc3ccccc3)C1=C[C@H](C(C)C)O[C@@H]2C1CC1 | nt | nt | nt | nt | nt | 0 | nt | nt
Cc1cc(C(=O)COC(=O)c2ccc[nH]c2=O)c(C)n1-c1ccc(Br)cc1 | 3 | -9 | 18* | 11 | -9 | -1 | 8 | -6
COCCn1c(SCC(=O)Nc2ccccc2F)nc2c([nH]c3ccccc32)c1=O | -1 | 15 | 2 | 0 | -2 | 0 | nt | nt
Cc1ccc(S(=O)(=O)N2CCC(=O)N(C(COCc3cccc(C(F)(F)F)c3)Cc3ccccc3)CC2)cc1 (stereo unspecified) | 7 | -8 | 20* | -16 | 1 | -1 | 3 | -1
CCCCOc1ccccc1C1NC(=O)NC(C)=C1C(=O)OCCOCC (stereo unspecified) | -2 | -1 | -1 | 0 | 2 | -1 | nt | nt
O=C(c1ccco1)N1CCN(c2c([N+](=O)[O-])nn(-c3cccc(Cl)c3)[n+]2[O-])CC1 | 0 | -5 | -1 | -2 | 1 | 1 | nt | nt
O=c1cc(-c2ccccc2)cc(-c2ccccc2)n1CCCO | -10 | -4 | 19* | 2 | -7 | 0 | -4 | -7
SMILES | PP5 primary | ZTA counter | PP1 counter | EBNA-1 inhibitor | bovine MsrA act | MsrA inh | PP1 inh confirm | PP5 inh counter
Cc1ccccc1Br | nt | nt | nt | nt | nt | 1 | nt | nt
Cn1c(=O)c(C(=O)Nc2ncccc2O)c(O)c2ccccc21 | 1 | 14 | 28* | -2 | 0 | 4 | 30* | -5
COc1ccccc1CNC(=O)c1c(N)n(CCCN2CCOCC2)c2nc3ccccc3nc12 | nt | nt | nt | nt | -1 | 1 | nt | nt
CC(C)NC[C@@H](O)c1ccc(O)c(O)c1 | 1 | -11 | 0 | 3 | -6 | -1 | nt | nt
Clc1cccc(Cl)c1CNc1ccc(N2CCCC2)cc1 | 3 | -21 | 19* | 5 | nt | 1 | 1 | 2
O=C(C1=C(O)C(=O)N(CCN2CCOCC2)C1c1ccc(Br)cc1)c1cc2ccccc2o1 (stereo unspecified) | 3 | 12 | 23* | 1 | -4 | 1 | 12 | 3
COc1ccccc1NC(=O)Nc1ccnn1C1CCN(C(=O)C2CCOC2)CC1 (stereo unspecified) | nt | nt | nt | nt | 1 | 0 | nt | nt
COc1ccccc1OCc1nnc(SCC(=O)N2CCCC2)o1 | -1 | 0 | 1 | 7 | -2 | 1 | nt | nt
Cc1cc(/C=N/n2cnnc2)c(C)n1-c1ccc(OCc2ccc(Cl)cc2Cl)cc1 | 2 | 1 | 27* | -1 | -5 | nt | 42* | 0
COC(=O)[C@]12C[C@H](CC(=O)N3CCOCC3)C(=O)N(Cc3ccccc3)C1=C[C@H](C(C)(C)C)O[C@@H]2C | nt | nt | nt | nt | nt | 0 | nt | nt
COc1cccc(CNC(=O)[C@H]2CCCN2C(=O)[C@H]2CCCN2C(=O)c2ccccc2C(F)(F)F)c1 | nt | nt | nt | nt | nt | 1 | nt | nt
COc1ccc2[nH]c(=O)c(CN(CCO)S(=O)(=O)c3c(C)ccc4nsnc34)cc2c1 | 2 | -9 | 55* | 2 | -3 | 3 | 0 | 0
N#C/C(=C(/O)c1ccc(Cl)c([N+](=O)[O-])c1)c1nc2ccccc2[nH]1 | 4 | -14 | 20* | -3 | -6 | 1 | 14 | -1
O=C(N[C@H](C(=O)N1CCC[C@H]1C(=O)NCc1ccccc1)c1ccccc1)C1CCCC1 | nt | nt | nt | nt | nt | 0 | nt | nt
COc1cc(NC(=O)COc2ccccc2[N+](=O)[O-])ccc1NC(=O)c1ccco1 | -2 | 12 | 20* | 14 | -3 | 0 | 19* | -3
Cc1cccc(Nc2nc(-c3ccccn3)cs2)n1 | 9 | -17 | 64* | -1 | -1 | 0 | 53* | 2
CCCn1nc(C(=O)NNC(=O)CSC(C)C(=O)Nc2cc(C)on2)c2ccccc2c1=O (stereo unspecified) | 2 | -8 | 4 | 5 | -5 | 0 | nt | nt
CCN(CC)S(=O)(=O)c1ccc(C(=O)Nc2nnc(COC)o2)cc1 | 3 | 9 | 5 | 4 | -5 | 0 | nt | nt
COc1ccc(C(=O)/C=C/Nc2cccc(C)n2)cc1OC | 0 | 18 | 35* | -1 | 4 | 1 | 1 | -3
